Experimental data: PubChem BioAssay (NCATS)
Records with an inconclusive call do not appear. The source made the active and inactive calls. Calls come from the whole dose curve; as a rule, active = well fitted curve in the direction sought with a large enough effect; inconclusive = small, poorly fitted or top-dose-only effect, or another doubt; inactive = no such curve, though single readings can be large or run the other way.

Assay: Viability counterscreen for antagonist of constitutive androstane receptor (CAR) against the NCATS DSHEA and TCM libraries (AID 1794837);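 note: compound exposure lasted 24 h before viability reading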
Conditions: CAR reporter cell line viability counterscreen, qHTS; series mostly up to 40 µM
Description: Assay Development and Screening Technology Laboratory (ADST)
National Center for Advancing Translational Sciences (NCATS), Rockville, MD
National Institute of Health (NIH), Bethesda, Maryland
Dietary Supplements and Natural Products have minor oversight of their safety and efficacy. We assembled a collection of Dietary Supplements and Natural Products (DSNP) as well as Traditional Chinese Medicinal (TCM) Plant extracts, which were screened against an in vitro panel of assays, including a liver cytochrome p450 enzyme panel, CAR/PXR signaling pathways, and P-gp transporter assays, to assess their activity. This pipeline facilitated the interrogation of Natural Product-Drug Interaction (NaPDI) through prominent metabolizing pathways. In addition, we compared the activity profiles of the DSNP/TCM substances with those of an approved drug collection. Many of the approved drugs have well-annotated mechanisms of action (MOA) while the MOAs for most of the DSNP and TCM samples remain unknown. Based on the premise that compounds with similar activity profiles tend to share similar targets or MOA, we clustered the library activity profiles to identify overlap with the NCATS Pharmaceutical Collection to predict the MOAs of the DSNP/TCM substances. Overall, we highlight four significant bioactivity profiles (measured by p-values) as examples of this prediction.
To this end, we profiled both collections for potential CAR and/or PXR activity, employing a previously published 1536-well qHTS assay.
PROTOCOL TABLE (as described by Inglese J, Shamu CE and Guy RK. 2007)
SEQUENCE No. (e.g., 1, 2, 3, etc.); […] (e.g., Cells, Incubation, Reagent, etc.); VALUE; DESCRIPTION.
1; Cells; 4 uL; 1536-well white Greiner assay plate.
2; Incubation; 5 hours; 37C, 95% humidity, 5% CO2.
3; Compounds; 23 nL; Kalypsis pin tool (Wako USA) equipped with 1536-well pin head to transfer to the assay plates.
4; Reagent; 1 uL; 48 uM CITCO (final concentration).
5; Incubation; 24 hours; 37C, 5% CO2.
6; Detection Reagent 1; 1 uL; CellTiter-Fluor (Promega).
7; Incubation; 1 hour; 37C, 5% CO2.
8; Detector 1; Fluorescence intensity; ViewLux plate reader (excitation 405 nm, emission 540 nm).
9; Detection Reagent 2; 4 uL; ONE-Glo Luciferase reagent (Promega).
10; Incubation; 30 min; room temperature.
11; Detector 2; Luminescence intensity; ViewLux.
NOTES (numbers refer to Sequence numbers above)
1. 4 uL of HepG2-CYP2B6-hCAR cells at 6.25 x 10^5 cells/mL (2,500 cells/well) were dispensed using a Multidrop Combi dispenser in tissue culture-treated 1536-well white assay plates (Greiner Bio-One) in the same culture media, without geneticin and blasticidin included.
2. Plates were incubated for 5 hours at 37C, 95% humidity, and 5% CO2 to allow for cell attachment.
3. Compounds (final concentrations of most substances ranged from 15.6 nM to 31.9 uM), positive control (for antagonist mode: PK11195 with a final concentration range 2.8 nM to 92 uM), and toxicity control tetraoctyl ammonium bromide (final concentration of 92 uM) were transferred (23 nL) via pintool (Wako Automation).
4. After compound transfer, plates were dispensed with 1 uL of the known hCAR agonist 6-(4-Chlorophenyl)imidazo[2,1-b][1,3]thiazole-5-carbaldehyde O-(3,4-dichlorobenzyl)oxime (CITCO, final concentration of 48 uM) in the antagonist mode using a BioRAPTR FRDTM.
6. 1 uL of CellTiter-Fluor (Promega, Madison, Wisconsin) was added using a BioRAPTR FRDTM.
8. Fluorescence intensity (Ex/Em = 405 nm/540 nm) is obtained using the ViewLux plate reader to determine cell viability.
9. 4 uL of ONE-Glo Luciferase reagent (Promega) was added to each well using the BioRAPTR FRDTM,
10. Luminescence intensity is read using the ViewLux detector.
Inglese J, Shamu CE and Guy RK, Reporting data from high throughput screening of small molecule libraries, Nature Chemical Biology, 2007, 3(8): 438-441. doi.org/10.1038/nchembio0807-438.

Row | SMILES | outcome
1 | CCCCCCCCCCCCCCCCCCCC(=O)O | inactive
2 | COC1=CC(=O)OC(CCc2ccccc2)C1 (centres undefined) | inactive
3 | COc1cc2c(cc1O)C[C@H]1c3c(cc(OC)c(O)c3-2)CCN1C | inactive
4 | C=CCc1ccc2c(c1)OCO2 | inactive
5 | COc1cc2c(cc1O)CC1c3c(cc(O)c(OC)c3-2)CCN1C (centres undefined) | inactive
6 | C=C[C@H]1CN2CC[C@@]3(C(=O)Nc4ccccc43)[C@@H]2C[C@@H]1/C(=C\OC)C(=O)OC | inactive
7 | COc1cc2c(cc1O)CC1NCCc3cc(OC)c(OC)c-2c31 (centres undefined) | inactive
8 | N#CC(O[C@@H]1O[C@H](CO[C@@H]2O[C@H](CO)[C@@H](O)[C@H](O)[C@H]2O)[C@@H](O)[C@H](O)[C@H]1O)c1ccccc1 (some centres undefined) | inactive
9 | COC(=O)C1=CO[C@@H](C)[C@@H]2CN3CC[C@@]4(C(=O)Nc5ccccc54)[C@@H]3CC12 (some centres undefined) | inactive
10 | COC1=C[C@@]23CCN(C)[C@H](Cc4ccc(OC)c(O)c42)C3=CC1=O | inactive
11 | COc1ccc2c(c1O)-c1c(OC)c(OC)cc3c1[C@H](C2)N(C)CC3 | inactive
12 | C=C(C)[C@@H]1CCC(C)=C[C@H]1c1c(O)cc(CCCCC)cc1O | inactive
13 | CC[C@@H]1CN2CC[C@]3(C(=O)Nc4ccccc43)[C@@H]2C[C@@H]1/C(=C\OC)C(=O)OC | inactive
14 | C=C[C@H]1CN2CCc3c([nH]c4ccccc34)[C@H]2C[C@@H]1/C(=C\OC)C(=O)OC | inactive
